# Reference: the supplement of paper PMC10646978
# ± gives the standard deviation.
# Assays:
# Details in all cases: modulator concentration 10 µM
# [1] = system: RAW-Dual (murine macrophage reporter line); experiment: NF-kB reporter (SEAP) activity fold change vs agonist alone; higher = enhanced NF-kB activity
# How it was run: (§1)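 Overnight stimulation with a PRR agonist followed pre-incubation for 1 hour at 37 °C with compound at 10 μM final. This was done in RAW-Dual murine macrophage reporter cells seeded at 50 000 per well in 384-well plates. NF-κB (SEAP, QUANTI-Blue absorbance at 620 nm) and IRF (Lucia luciferase, QUANTI-Luc luminescence) were read from the supernatant. Each reporter's fold change relative to the mean agonist-only control on the same plate was averaged over replicate plates.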
# [2] = system: RAW-Dual (murine macrophage reporter line); experiment: IRF reporter (Lucia luciferase) activity fold change vs agonist alone; higher = enhanced IRF activity
# How it was run: as §1
# [3] = system: RAW-Dual (murine macrophage reporter line); experiment: viability score (confluency relative to resting cells, overnight) (fraction); higher = more viable, active = viable (0.7 or more)
# How it was run: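 RAW-Dual macrophages in 384-well plates were incubated overnight with compound, final concentration 10 μM. Confluency images from IncuCyte were processed in IncuCyte software into two masks covering all imaged wells. The viability score is each well's confluency relative to resting cells, and a compound met the cutoff when both masks exceeded 70% of resting cells.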
# [4] = agonist: CpG ODN 1826 0.5 ug/mL
Compound,"NF-kB reporter [1, 4]",NF-kB reporter ([1]; agonist: LPS 0.1 ug/mL),NF-kB reporter ([1]; agonist: MPLA […]),IRF reporter ([2]; agonist: 3'3'-cGAMP 10 ug/mL),IRF reporter ([2]; agonist: LPS 0.1 ug/mL),IRF reporter ([2]; agonist: MPLA […]),viability score [3]
CCCOc1ccc(C2NC(=O)NC(C)=C2C(=O)OC(C)C(C)(C)C)cc1OC (centres undefined),0.557 ± 0.033,1.04 ± 0.063,0.746 ± 0.052,0.478 ± 0.016,0.722 ± 0.077,0.656 ± 0.061,0.96 (active)
COc1ccccc1Cn1c(SC)nc2c(-c3ccccc3)c[nH]c2c1=O,1.51 ± 0.064,0.889 ± 0.11,0.997 ± 0.053,0.114 ± 0.0059,1.05 ± 0.19,1.41 ± 0.36,0.948 (active)
CC(=O)N1CCN(c2ccc(OC[C@H]3CO[C@](Cn4ccnc4)(c4ccc(Cl)cc4Cl)O3)cc2)CC1,0.723 ± 0.072,1.06 ± 0.071,1.03 ± 0.025,0.925 ± 0.094,1.07 ± 0.15,1.07 ± 0.27,1 (active)
CC1COc2c(N3CCN(C)CC3)c(F)cc3c(=O)c(C(=O)O)cn1c23 (centres undefined) [Prestw-237],1.46 ± 0.24,1.01 ± 0.12,1.12 ± 0.16,1.14 ± 0.033,0.8 ± 0.078,0.894 ± 0.15,0.983 (active)
COc1ccccc1N1CCN(CCCNc2cc(=O)n(C)c(=O)n2C)CC1.Cl,1.2 ± 0.3,1.08 ± 0.34,0.954 ± 0.085,0.959 ± 0.029,1.21 ± 0.4,1.12 ± 0.092,0.996 (active)
COCC(=O)Nc1c(C(=O)Nc2ccc(OC(F)(F)F)cc2)oc2ccccc12,1.26 ± 0.1,1.24 ± 0.098,1.22 ± 0.11,1.58 ± 0.085,1.84 ± 0.17,1.85 ± 0.38,0.922 (active)
Cl.NCCCC(N)(C(=O)O)C(F)F.O (centres undefined),1.06 ± 0.25,1.09 ± 0.065,1.2 ± 0.18,0.922 ± 0.035,1.3 ± 0.15,1.19 ± 0.15,0.994 (active)
CC(=O)Oc1cc(C(F)(F)F)ccc1C(=O)O,0.977 ± 0.13,1.05 ± 0.19,0.91 ± 0.053,0.976 ± 0.03,1.32 ± 0.32,1.21 ± 0.23,1 (active)
NC(CO)(CO)CO.O=C(c1ccccc1)c1ccc2n1CCC2C(=O)O (centres undefined),0.916 ± 0.18,1.05 ± 0.087,0.977 ± 0.14,0.933 ± 0.032,1.07 ± 0.2,1.15 ± 0.19,1.01 (active)
COc1ccc(C=Nc2ccc(OC(C)=O)cc2)cc1,0.738 ± 0.16,1.11 ± 0.16,1.03 ± 0.11,0.588 ± 0.029,1.34 ± 0.13,1.23 ± 0.15,1 (active)
CCOC(=O)C(CCc1ccccc1)NC(C)C(=O)N1C(C(=O)O)CC2CCCCC21 (centres undefined),0.994 ± 0.11,0.925 ± 0.068,1.08 ± 0.1,0.953 ± 0.045,1.24 ± 0.2,1.27 ± 0.29,1.05 (active)
COC(=O)C1=CN(CC2CCCO2)C=C(C(=O)OC)C1c1ccc2c(c1)OCO2 (centres undefined),1.03 ± 0.12,1.1 ± 0.093,1.02 ± 0.071,1.07 ± 0.036,1.46 ± 0.16,1.12 ± 0.089,1.01 (active)
CCCCc1nc(Cl)c(CO)n1Cc1ccc(-c2ccccc2-c2nnn[nH]2)cc1 [Prestw-1433],1.2 ± 0.29,1.08 ± 0.054,1.02 ± 0.065,0.944 ± 0.034,1.29 ± 0.14,1.32 ± 0.19,1 (active)
CCCCCCCC(O)CC(CC1CCCCC1)C(=O)NN (centres undefined),0.721 ± 0.056,0.912 ± 0.074,0.977 ± 0.093,0.88 ± 0.062,1.19 ± 0.22,1.28 ± 0.28,1.02 (active)
S=C(NCCN1CCCCC1)NCc1ccccc1,0.962 ± 0.14,1 ± 0.055,0.99 ± 0.12,1.01 ± 0.035,1.33 ± 0.14,1.22 ± 0.12,1.01 (active)
O=C(COc1ccc2ccccc2c1)Nc1cnoc1,1.12 ± 0.35,1.14 ± 0.081,1.12 ± 0.088,0.92 ± 0.053,1.05 ± 0.17,0.942 ± 0.1,1 (active)
O=C(Oc1ccc(C=Nc2ccc([N+](=O)[O-])cc2)cc1)c1ccccc1,0.769 ± 0.061,0.967 ± 0.089,0.978 ± 0.056,0.713 ± 0.025,0.985 ± 0.12,1.12 ± 0.29,0.998 (active)
Cc1ccc(C)c(C(=O)c2ccccc2NC(=O)c2ccccn2)c1,0.733 ± 0.041,0.85 ± 0.071,0.839 ± 0.054,1.01 ± 0.068,1.18 ± 0.15,1.11 ± 0.13,1.01 (active)
O=C1C(CCS(=O)c2ccccc2)C(=O)N(c2ccccc2)N1c1ccccc1 (centres undefined),0.833 ± 0.042,0.955 ± 0.076,0.954 ± 0.056,1.01 ± 0.068,1.22 ± 0.2,1.31 ± 0.44,1.02 (active)
Br.O=S(=O)(c1ccc(-c2csc(Nc3ccc(F)cc3)n2)cc1)N1CCOCC1,0.769 ± 0.068,0.989 ± 0.075,2.17 ± 0.15,0.768 ± 0.096,0.948 ± 0.054,1.55 ± 0.1,0.997 (active)
CC(C)NCC(O)COc1cccc2ccccc12 (centres undefined) [Prestw-1075],1.02 ± 0.064,0.92 ± 0.11,1.05 ± 0.043,0.896 ± 0.032,0.929 ± 0.071,0.918 ± 0.09,0.985 (active)
c1ccc(CCn2c3ccccc3c3nnc(SCCN4CCOCC4)nc32)cc1,0.859 ± 0.067,0.912 ± 0.11,1.01 ± 0.091,0.697 ± 0.042,1.2 ± 0.13,1.33 ± 0.18,1.01 (active)
CS(=O)(=O)N(CC(=O)NCCSCc1cccc(Cl)c1)c1cccc(Cl)c1,0.978 ± 0.16,0.986 ± 0.079,1.1 ± 0.15,1.02 ± 0.033,1.08 ± 0.11,1.24 ± 0.42,1 (active)
O=S1(=O)N=C(SCc2ccccc2)Nc2ccc(Cl)cc21,0.76 ± 0.059,0.913 ± 0.067,1.16 ± 0.11,0.718 ± 0.074,1.08 ± 0.12,1.11 ± 0.3,1.02 (active)
COc1ccccc1C(=O)Nc1ccc(Nc2ccc(-n3cccn3)nn2)cc1,2.27 ± 0.12,1.36 ± 0.12,1.91 ± 0.092,0.334 ± 0.017,1.45 ± 0.094,1.11 ± 0.1,0.721 (active)
O=C(Nc1ccc([N+](=O)[O-])cc1Cl)c1cccnc1,0.871 ± 0.26,0.96 ± 0.11,0.982 ± 0.16,0.958 ± 0.061,1.06 ± 0.23,1.33 ± 0.37,0.996 (active)
C[C@@H](O[C@H]1OCCN(Cc2n[nH]c(=O)[nH]2)[C@H]1c1ccc(F)cc1)c1cc(C(F)(F)F)cc(C(F)(F)F)c1,0.545 ± 0.086,0.634 ± 0.031,0.806 ± 0.073,0.961 ± 0.045,1.29 ± 0.084,1.04 ± 0.09,1.02 (active)
